Laboratory results: the supplement of paper PMC11732987, “Enantioselective OTUD7B fragment discovery through chemoproteomics screening and high-throughput optimisation” (Communications Chemistry, 2025)

How the values were obtained:
Assay in all cases: log2 ratio of Biotin-Ahx-Ub-VS probe labelling (fragment/DMSO); higher = less target engagement (more negative = stronger competition), active = hit call of the paper (q ≤ 0.05, log2 ratio ≤ -1)
Details in all cases: compound concentration: 200 uM; treatment time: 3 h
OTUD6B = molecular target: T1, OTUD6B (UniProt Q8N6M0)
T1 sequence (whole entry): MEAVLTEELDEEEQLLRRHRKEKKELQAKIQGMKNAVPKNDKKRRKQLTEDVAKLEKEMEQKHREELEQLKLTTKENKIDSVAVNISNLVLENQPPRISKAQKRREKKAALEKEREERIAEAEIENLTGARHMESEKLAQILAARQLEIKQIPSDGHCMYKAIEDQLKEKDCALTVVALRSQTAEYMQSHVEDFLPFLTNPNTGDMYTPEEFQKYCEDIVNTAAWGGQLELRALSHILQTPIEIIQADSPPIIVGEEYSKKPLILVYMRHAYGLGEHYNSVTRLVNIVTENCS
Method in brief: (§1)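 Global-median-normalised Spectronaut label-free quantities were compared by unpaired t-test, and values are average log2 ratios of fragment over vehicle. Only proteins with ≥2 unique peptides were used. HEK293T lysate (495 µg per sample) was treated in triplicate with fragment at 200 µM or vehicle for 3 h and then with Biotin-Ahx-Ub-VS at 0.5 µM final for 1 h. Labelled DUBs were then NeutrAvidin-enriched, digested with LysC and trypsin, and run by diaPASEF LC-MS/MS.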

OTUD7B = molecular target: T2, OTUD7B (UniProt Q6GQQ9)
T2 sequence (whole entry): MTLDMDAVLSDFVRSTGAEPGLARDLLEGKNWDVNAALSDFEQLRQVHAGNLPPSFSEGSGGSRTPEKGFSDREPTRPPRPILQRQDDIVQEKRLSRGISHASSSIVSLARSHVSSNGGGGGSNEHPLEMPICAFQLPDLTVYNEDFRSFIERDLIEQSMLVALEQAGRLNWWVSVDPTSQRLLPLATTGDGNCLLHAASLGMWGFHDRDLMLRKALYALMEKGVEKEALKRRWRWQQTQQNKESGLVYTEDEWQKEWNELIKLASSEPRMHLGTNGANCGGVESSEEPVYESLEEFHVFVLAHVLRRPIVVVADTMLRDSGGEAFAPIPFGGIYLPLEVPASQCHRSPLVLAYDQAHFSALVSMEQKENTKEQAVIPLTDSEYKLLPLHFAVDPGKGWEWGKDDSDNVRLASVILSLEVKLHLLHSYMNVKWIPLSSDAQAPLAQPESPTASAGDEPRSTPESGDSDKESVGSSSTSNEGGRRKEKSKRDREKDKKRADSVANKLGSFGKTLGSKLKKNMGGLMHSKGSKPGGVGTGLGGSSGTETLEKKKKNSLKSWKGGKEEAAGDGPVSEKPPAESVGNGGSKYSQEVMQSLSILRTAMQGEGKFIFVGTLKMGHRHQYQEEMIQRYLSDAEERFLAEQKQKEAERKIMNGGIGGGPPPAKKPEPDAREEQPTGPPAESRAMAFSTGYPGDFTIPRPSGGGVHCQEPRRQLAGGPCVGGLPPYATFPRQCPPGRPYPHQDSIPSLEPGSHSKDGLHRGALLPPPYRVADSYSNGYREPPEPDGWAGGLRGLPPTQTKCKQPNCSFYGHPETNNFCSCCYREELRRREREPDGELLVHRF
Method in brief: as §1

PRPF8 = PRPF8 (UniProt Q6P2Q9)
Method in brief: as §1

PSMD7 = molecular target: T3, PSMD7 (UniProt P51665)
T3 sequence (whole entry): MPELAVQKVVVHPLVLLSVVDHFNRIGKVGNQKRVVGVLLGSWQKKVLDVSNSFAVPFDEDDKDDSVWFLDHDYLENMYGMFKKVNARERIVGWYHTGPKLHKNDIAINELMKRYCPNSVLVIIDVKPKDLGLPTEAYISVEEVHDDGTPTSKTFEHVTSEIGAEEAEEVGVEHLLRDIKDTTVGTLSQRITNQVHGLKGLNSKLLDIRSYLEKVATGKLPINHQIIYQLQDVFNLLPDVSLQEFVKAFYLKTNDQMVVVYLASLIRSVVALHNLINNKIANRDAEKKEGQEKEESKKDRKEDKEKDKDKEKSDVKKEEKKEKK
Method in brief: as §1

UCHL1 = UCHL1 (UniProt P09936)
UCHL1, sequence (P09936 whole entry, looked up): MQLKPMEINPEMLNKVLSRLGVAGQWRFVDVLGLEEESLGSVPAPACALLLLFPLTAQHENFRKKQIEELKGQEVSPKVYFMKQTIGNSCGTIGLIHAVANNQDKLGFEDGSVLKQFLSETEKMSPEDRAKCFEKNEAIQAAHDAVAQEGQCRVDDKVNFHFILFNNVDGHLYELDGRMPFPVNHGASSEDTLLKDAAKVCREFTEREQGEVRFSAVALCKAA
Method in brief: as §1

UCHL3 = molecular target: T4, UCHL3 (UniProt P15374)
T4 sequence (whole entry): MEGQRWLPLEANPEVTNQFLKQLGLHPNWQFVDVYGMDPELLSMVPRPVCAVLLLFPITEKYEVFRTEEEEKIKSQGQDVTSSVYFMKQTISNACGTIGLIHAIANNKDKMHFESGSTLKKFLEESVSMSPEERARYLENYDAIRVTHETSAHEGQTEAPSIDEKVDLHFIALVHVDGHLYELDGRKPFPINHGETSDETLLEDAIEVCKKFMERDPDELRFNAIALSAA
Method in brief: as §1

UCHL5 = molecular target: T5, UCHL5 (UniProt Q9Y5K5)
T5 sequence (whole entry): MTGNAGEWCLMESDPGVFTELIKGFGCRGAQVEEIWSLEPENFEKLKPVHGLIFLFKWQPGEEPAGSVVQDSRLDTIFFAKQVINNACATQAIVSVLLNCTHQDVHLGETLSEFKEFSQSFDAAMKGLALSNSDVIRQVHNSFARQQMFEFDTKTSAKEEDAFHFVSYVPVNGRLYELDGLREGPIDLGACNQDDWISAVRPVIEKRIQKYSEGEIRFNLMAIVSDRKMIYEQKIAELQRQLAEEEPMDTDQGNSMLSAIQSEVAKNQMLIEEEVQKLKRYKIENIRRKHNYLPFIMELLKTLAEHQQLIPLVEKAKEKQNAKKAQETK
Method in brief: as §1

USP10 = USP10 (UniProt Q14694)
USP10, sequence (Q14694 whole entry): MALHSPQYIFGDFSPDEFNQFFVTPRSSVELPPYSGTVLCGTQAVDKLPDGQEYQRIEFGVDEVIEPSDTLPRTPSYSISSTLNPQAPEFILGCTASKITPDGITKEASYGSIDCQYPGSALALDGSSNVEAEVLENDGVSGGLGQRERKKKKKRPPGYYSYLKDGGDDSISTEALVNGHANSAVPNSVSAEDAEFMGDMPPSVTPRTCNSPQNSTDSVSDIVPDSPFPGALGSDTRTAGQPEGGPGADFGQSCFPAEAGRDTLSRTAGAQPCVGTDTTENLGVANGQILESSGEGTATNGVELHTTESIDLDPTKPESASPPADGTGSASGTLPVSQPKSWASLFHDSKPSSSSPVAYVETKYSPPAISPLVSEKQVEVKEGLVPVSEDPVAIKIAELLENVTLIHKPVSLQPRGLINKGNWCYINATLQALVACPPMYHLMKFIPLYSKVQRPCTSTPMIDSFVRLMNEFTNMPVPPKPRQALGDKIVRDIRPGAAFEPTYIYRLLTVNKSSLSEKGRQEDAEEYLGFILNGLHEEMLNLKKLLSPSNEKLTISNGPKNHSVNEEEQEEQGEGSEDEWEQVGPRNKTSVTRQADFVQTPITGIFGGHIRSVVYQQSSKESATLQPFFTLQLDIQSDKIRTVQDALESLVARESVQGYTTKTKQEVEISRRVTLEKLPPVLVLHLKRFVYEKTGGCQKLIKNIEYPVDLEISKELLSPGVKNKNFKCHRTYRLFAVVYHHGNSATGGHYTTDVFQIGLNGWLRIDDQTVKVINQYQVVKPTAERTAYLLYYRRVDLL
Method in brief: as §1

USP15 = molecular target: T6, USP15 (UniProt Q9Y4E8)
T6 sequence (whole entry): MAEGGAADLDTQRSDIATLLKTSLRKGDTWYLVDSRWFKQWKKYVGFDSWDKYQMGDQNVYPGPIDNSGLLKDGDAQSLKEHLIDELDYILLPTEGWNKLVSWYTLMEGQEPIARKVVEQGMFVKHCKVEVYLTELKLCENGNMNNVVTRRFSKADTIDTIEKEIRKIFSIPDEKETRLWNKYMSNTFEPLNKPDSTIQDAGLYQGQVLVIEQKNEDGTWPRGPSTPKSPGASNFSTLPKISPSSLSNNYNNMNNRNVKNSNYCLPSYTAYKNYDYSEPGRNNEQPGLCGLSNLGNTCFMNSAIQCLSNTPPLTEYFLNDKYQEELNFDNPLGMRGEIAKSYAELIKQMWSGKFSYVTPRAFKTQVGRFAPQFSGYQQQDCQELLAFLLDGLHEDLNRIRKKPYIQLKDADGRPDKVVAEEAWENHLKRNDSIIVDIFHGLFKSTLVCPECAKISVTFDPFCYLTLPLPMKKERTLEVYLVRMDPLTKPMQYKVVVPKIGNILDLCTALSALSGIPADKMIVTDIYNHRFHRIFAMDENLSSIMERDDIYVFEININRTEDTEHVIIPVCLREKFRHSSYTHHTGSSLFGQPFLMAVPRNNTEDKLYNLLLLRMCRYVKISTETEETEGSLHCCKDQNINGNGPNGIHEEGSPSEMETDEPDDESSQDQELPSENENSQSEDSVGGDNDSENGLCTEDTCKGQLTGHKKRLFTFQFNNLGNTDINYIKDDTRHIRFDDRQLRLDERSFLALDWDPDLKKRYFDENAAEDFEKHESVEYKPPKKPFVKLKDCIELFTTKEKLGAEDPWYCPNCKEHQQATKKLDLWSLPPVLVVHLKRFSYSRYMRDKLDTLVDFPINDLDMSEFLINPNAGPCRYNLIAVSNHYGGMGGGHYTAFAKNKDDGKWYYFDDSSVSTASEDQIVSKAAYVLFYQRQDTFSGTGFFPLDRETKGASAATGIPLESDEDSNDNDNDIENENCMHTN
Method in brief: as §1

Measured: log2 ratio of Biotin-Ahx-Ub-VS probe labelling

NC(=O)C1CCCCN1C(=O)CCl (centres undefined)
inactive: OTUD6B -0.175 | PRPF8 -0.153 | PSMD7 -0.146 | UCHL3 0.215 | UCHL5 -0.42 | USP10 -0.0331 | USP15 -0.0982
active: OTUD7B -1.65 | UCHL1 -1.52
